Data reported in PubChem BioAssay (NCATS).
Several values for one entry are separate records, joined by “and”; a condition that tells them apart may be missing. Equal entries are not always repeated. Results filed as inconclusive are left out. Where a call stands in place of a potency, no number is given. Values without a mark were called inactive. Activity calls are given as the source filed them. The call rests on the fitted dose curve; in most records, active means well fitted curve in the direction sought with a large enough effect; inconclusive means small, poorly fitted or top-dose-only effect, or another doubt; inactive means no such curve, though single readings can be large; an effect the other way counts as inactive or inconclusive.

Experiments:
[1] = qHTS of pediatric cancer cell lines to identify multiple opportunities for drug repurposing: Primary screen for TC32 cells (AID 1347089); further: nearly all actives have a fitted effect of over 60% in size; further: potency means the concentration at half of the fitted maximal effect
Method in brief: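 qHTS, TC32, 48 h drug treatment, CellTiter-Glo luminescence as a proxy for metabolically active cells; primary top concentration 46 µM (MIPE 11-pt, NPC 8-pt); confirmatory 11-pt.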

[2] = qHTS of pediatric cancer cell lines to identify multiple opportunities for drug repurposing: Primary screen for DAOY cells (AID 1347090); further: nearly all actives have a fitted effect of over 55% in size; further: potency means the concentration at half of the fitted maximal effect; on activity change, negative = cytotoxic: series mostly up to about 46 µM
Method in brief: (§1)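 Cell viability, CellTiter-Glo luminescence; 500-1,000 cells/well, 8- or 11-point titration, 48 h compound exposure at 37 degrees C, 5% CO2. Controls: DMSO neutral, bortezomib 2.3 µM final as positive.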

[3] = qHTS of pediatric cancer cell lines to identify multiple opportunities for drug repurposing: Primary screen for A673 cells (AID 1347092); further: nearly all actives have a fitted effect of over 45% in size; further: potency means the concentration at half of the fitted maximal effect
Method in brief: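 Luminescence from CellTiter-Glo, taken after 15 min at room temperature, served as the proxy for metabolically active cells following 48 h treatment. Both potency and efficacy were taken from curves fitted to the titration data.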

[4] = qHTS of pediatric cancer cell lines to identify multiple opportunities for drug repurposing: Primary screen for SK-N-MC cells (AID 1347093); further: potency means the concentration at half of the fitted maximal effect; on activity change, negative = cytotoxic: series mostly up to about 46 µM
Method in brief: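 Metabolically active cells were quantified by ATP-dependent luminescence (CellTiter-Glo, 15 min at room temperature) following 48 h treatment. Cells had been plated at 500-1,000 per well and settled for 5 h beforehand.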

[5] = qHTS of pediatric cancer cell lines to identify multiple opportunities for drug repurposing: Primary screen for NB-EBc1 cells (AID 1347095); further: potency means the concentration at half of the fitted maximal effect
Method in brief: (§2)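 Quantitative HTS format: each compound titrated (MIPE 11 points from 0.78 nM, NPC 8 points from 0.59 nM) onto cells plated 5 hours earlier. After 48 h at 37 degrees C, CellTiter-Glo luminescence was recorded.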

[6] = qHTS of pediatric cancer cell lines to identify multiple opportunities for drug repurposing: Primary screen for U-2 OS cells (AID 1347096); further: nearly all actives have a fitted effect of over 50% in size; further: potency means the concentration at half of the fitted maximal effect
Method in brief: (§3)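 Cells (500-1,000/well) rested 5 h, then received compounds for 48 h; metabolically active cells were measured by CellTiter-Glo luminescence. Final concentrations spanned up to 46 µM (MIPE, 11-point) or 0.59 nM-46 µM (NPC, 8-point) in primary screens, 11-point in follow-ups.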

[7] = qHTS of pediatric cancer cell lines to identify multiple opportunities for drug repurposing: Primary screen for Saos-2 cells (AID 1347097); further: nearly all actives have a fitted effect of over 40% in size; further: potency means the concentration at half of the fitted maximal effect
Method in brief: as §2

[8] = qHTS of pediatric cancer cell lines to identify multiple opportunities for drug repurposing: Primary screen for SK-N-SH cells (AID 1347098); further: nearly all actives have a fitted effect of over 65% in size; further: potency means the concentration at half of the fitted maximal effect
Method in brief: as §3

[9] = qHTS of pediatric cancer cell lines to identify multiple opportunities for drug repurposing: Primary screen for BT-37 cells (AID 1347094); further: potency means the concentration at half of the fitted maximal effect; on activity change, negative = cytotoxic: series mostly up to about 57 µM
Method in brief: as §2

[10] = qHTS of pediatric cancer cell lines to identify multiple opportunities for drug repurposing: Primary screen for SJ-GBM2 cells (AID 1347091)
Method in brief: as §1

In the case of `CCCC1CCCCN1` (stereo not given), the Potency [1] was “inactive”, the Potency [2] was “inactive” and the Potency [3] was “inactive”. The Potency [4] was “inactive”, the Potency [5] was “inactive” and the Potency [6] was “inactive”. The Potency [7] was “inactive” and the Potency [8] was “inactive”.
With `CC(C)NCC(O)c1ccccc1Cl` (stereo not given) the Potency [1] was “inactive”, the Potency [2] was “inactive” and the Potency [3] was “inactive”. For the same molecule, the Potency [4] was “inactive”, the Potency [5] was “inactive” and the Potency [6] was “inactive”. The Potency [7] was “inactive”.
With `CCN(CC)C(=O)N[C@@H]1C=C2c3cccc4[nH]cc(c34)C[C@@H]2N(C)C1` the Potency [1] was “inactive”, the Potency [2] was “inactive” and the Potency [3] was “inactive”. For the same molecule, the Potency [4] was “inactive”, the Potency [9] was “inactive” and the Potency [5] was “inactive”. The Potency [6] was “inactive”, the Potency [7] was “inactive” and the Potency [8] was “inactive”.
For `C[C@H]1O[C@@H](O[C@H]2[C@@H](O)C[C@H](O[C@H]3[C@@H](O)C[C@H](O[C@H]4CC[C@@]5(C)[C@H](CC[C@@H]6[C@@H]5CC[C@]5(C)[C@@H](C7=CC(=O)OC7)CC[C@]65O)C4)O[C@@H]3C)O[C@@H]2C)C[C@H](O)[C@@H]1O`, the Potency [1] was 37.4 nM (active), the Potency [2] was 0.0133 µM (active) and the Potency [3] was 0.0133 µM (active). The Potency [4] was 0.0053 µM (active).
In the case of `CC(C)CC(N(C)C)C1(c2ccc(Cl)cc2)CCC1` (stereo not given), the Potency [1] was “inactive”, the Potency [2] was “inactive” and the Potency [3] was “inactive”. For the same molecule, the Potency [4] was “inactive”, the Potency [5] was “inactive” and the Potency [6] was “inactive”. The Potency [7] was “inactive” and the Potency [8] was “inactive”.
For `CCC(C(N)=O)N1CCCC1=O` (stereo not given), the Potency [1] was “inactive”, the Potency [2] was “inactive” and the Potency [3] was “inactive”. For the same molecule, the Potency [4] was “inactive”, the Potency [5] was “inactive” and the Potency [6] was “inactive”. The Potency [7] was “inactive” and the Potency [8] was “inactive”.
For `NCC(CC(=O)O)c1ccc(Cl)cc1` (stereo not given), the activity change, negative = cytotoxic [1] was 1.72% [at 0.594 µM], the activity change, negative = cytotoxic [2] was -6.69% [at 0.597 µM] and the activity change, negative = cytotoxic [10] was -1.55% [at 0.597 µM]. The activity change, negative = cytotoxic [3] was -10.9% [at 0.597 µM], the activity change, negative = cytotoxic [5] was -3.28% [at 0.597 µM] and the activity change, negative = cytotoxic [6] was -3.85% [at 0.597 µM].
For `CCC(=O)C(CC(C)N(C)C)(c1ccccc1)c1ccccc1` (stereo not given), the Potency [1] was “inactive”, the Potency [2] was 34.7 µM (active) and the Potency [10] was “inactive”. For the same molecule, the Potency [5] was “inactive” and the Potency [6] was “inactive”.
In the case of `Cc1sc2c(c1C)C(c1ccc(Cl)cc1)=N[C@@H](CC(=O)OC(C)(C)C)c1nnc(C)n1-2`, the Potency [3] was 0.469 µM (active), the Potency [4] was 0.118 µM (active) and the Potency [9] was 1.37 µM (active). For the same molecule, the Potency [5] was 4.18 µM (active) and the Potency [7] was 1.48 µM (active).
With `CC(C)(N)Cc1ccc(Cl)cc1` the Potency [1] was “inactive”, the Potency [2] was “inactive” and the Potency [3] was “inactive”. For the same molecule, the Potency [4] was “inactive”, the Potency [5] was “inactive” and the Potency [6] was “inactive”. The Potency [7] was “inactive” and the Potency [8] was “inactive”.
With `Cn1c(CCCC(=O)O)nc2cc(N(CCCl)CCCl)ccc21` the Potency [1] was “inactive”, the Potency [10] was “inactive” and the Potency [3] was “inactive”. For the same molecule, the Potency [4] was 26.4 µM (active), the Potency [5] was 2.64 µM (active) and the Potency [6] was “inactive”. The Potency [7] was “inactive”.
In the case of `O=[N+]([O-])c1cc([As](=O)(O)O)ccc1O`, the Potency [1] was “inactive”, the Potency [2] was “inactive” and the Potency [3] was “inactive”. For the same molecule, the Potency [4] was “inactive”, the Potency [5] was “inactive” and the Potency [6] was “inactive”. The Potency [7] was “inactive” and the Potency [8] was “inactive”.
In the case of `O=P1(NCCCl)OCCCN1CCCl` (stereo not given), the Potency [1] was “inactive”, the Potency [2] was “inactive” and the Potency [4] was “inactive”. For the same molecule, the Potency [5] was “inactive”, the Potency [6] was “inactive” and the Potency [7] was “inactive”.
For `CN(C)[C@@H]1C(=O)C(C(N)=O)=C(O)[C@@]2(O)C(=O)C3=C(O)c4c(O)cccc4[C@@](C)(O)[C@H]3C[C@@H]12`, the Potency [1] was “inactive”, the Potency [2] was “inactive” and the Potency [3] was “inactive”. For the same molecule, the Potency [4] was “inactive”, the Potency [5] was “inactive” and the Potency [6] was “inactive”. The Potency [7] was “inactive” and the Potency [8] was “inactive”.
In the case of `N#CC(C#N)=Cc1ccc(O)c(O)c1`, the Potency [2] was “inactive”, the Potency [10] was “inactive” and the Potency [4] was 13.3 µM (active). For the same molecule, the Potency [6] was “inactive” and the Potency [7] was “inactive”.
With `CC(CCc1ccccc1)NC(C)C(O)c1ccc(O)cc1` (stereo not given) the Potency [1] was “inactive”, the Potency [2] was “inactive” and the Potency [3] was “inactive”. The Potency [5] was “inactive”, the Potency [6] was “inactive” and the Potency [7] was “inactive”. For the same molecule, the Potency [8] was “inactive”.
For `C[C@@H]1[C@@H](C(=O)C[C@H]2O[C@@H]3O[C@]4(C)CC[C@@H]5[C@H](C)CC[C@@H]([C@H]2C)[C@@]35OO4)O[C@@H]2O[C@]3(C)CC[C@H]4[C@H](C)CC[C@@H]1[C@@]24OO3`, the Potency [4] was 0.372 µM (active), the Potency [9] was 1.09 µM (active) and the Potency [5] was 0.469 µM (active). For the same molecule, the Potency [6] was “inactive”.
In the case of `CC(C)=CCOc1c2occc2cc2ccc(=O)oc12`, the Potency [1] was “inactive”, the Potency [2] was “inactive” and the Potency [3] was “inactive”. For the same molecule, the Potency [4] was “inactive”, the Potency [5] was “inactive” and the Potency [6] was “inactive”. The Potency [8] was “inactive”.
In the case of `O=C(O)C(=O)c1cn(Cc2ccccc2)c2ccc(-c3ccc(OC(F)(F)F)cc3)cc12`, the Potency [1] was “inactive”, the Potency [3] was “inactive” and the Potency [6] was “inactive”. The Potency [7] was 23.5 µM (active).
With `Cn1cc(C2=C(c3cn(C4CCN(Cc5ccccn5)CC4)c4ccccc34)C(=O)NC2=O)c2ccccc21` the Potency [1] was “inactive”, the Potency [2] was “inactive” and the Potency [3] was 3.72 µM (active). For the same molecule, the Potency [9] was “inactive” and the Potency [6] was “inactive”.
In the case of `CC(O)(CS(=O)(=O)c1ccc(F)cc1)C(=O)Nc1ccc(C#N)c(C(F)(F)F)c1` (stereo not given), the Potency [2] was 2.96 µM (active), the Potency [3] was 1.18 µM (active) and the Potency [4] was 0.469 µM (active). The Potency [9] was “inactive”, the Potency [5] was 3.32 µM (active) and the Potency [6] was “inactive”. The Potency [7] was 23.5 µM (active) and the Potency [8] was “inactive”.
With `O=C1CC[C@@]2(O)[C@H]3Cc4ccc(O)c5c4[C@@]2(CCN3CC2CC2)[C@H]1O5` the Potency [1] was “inactive”, the Potency [2] was “inactive” and the Potency [3] was “inactive”. For the same molecule, the Potency [9] was “inactive”, the Potency [5] was “inactive” and the Potency [6] was “inactive”. The Potency [7] was “inactive”.
With `Oc1ccc(Cl)cc1Cc1ccccc1` the Potency [1] was “inactive”, the Potency [2] was “inactive” and the Potency [3] was 49.1 µM (active). The Potency [6] was “inactive” and the Potency [7] was 24.6 µM (active) and 23.7 µM (active).
With `O=c1oc2ccccc2c(O)c1C(CC(O)c1ccc(-c2ccc(Br)cc2)cc1)c1ccccc1` (stereo not given) the Potency [1] was “inactive”, the Potency [2] was “inactive” and the Potency [3] was “inactive”. For the same molecule, the Potency [5] was “inactive”, the Potency [6] was “inactive” and the Potency [7] was “inactive”. For the same molecule, the Potency [8] was “inactive”.
For `CO[C@]12CC[C@@]3(C[C@@H]1[C@](C)(O)C(C)(C)C)[C@@H]1Cc4ccc(O)c5c4[C@@]3(CCN1CC1CC1)[C@H]2O5`, the Potency [3] was 48.1 µM (active), the Potency [4] was 30.3 µM (active) and the Potency [9] was 39.6 µM (active). The Potency [6] was 38.2 µM (active) and the Potency [7] was 30.3 µM (active).
With `C[C@@H]1O[C@@H](O[C@H]2C[C@@H](O)[C@]3(CO)[C@H]4[C@H](O)C[C@]5(C)[C@@H](C6=CC(=O)OC6)CC[C@]5(O)[C@@H]4CC[C@]3(O)C2)[C@H](O)[C@H](O)[C@H]1O` the Potency [1] was 131 nM (active) and 93.8 nM (active), the Potency [2] was 29.6 nM (active) and 53.1 nM (active) and the Potency [3] was 46.9 nM (active) and 66.8 nM (active). For the same molecule, the Potency [4] was 16.6 nM (active) and 23.7 nM (active), the Potency [5] was 74.3 nM (active) and 266 nM (active) and the Potency [7] was 59 nM (active) and 75 nM (active). The Potency [8] was 152 nM (active) and 344 nM (active).
With `CNC(=O)N1N=C(c2ccc(N)cc2)c2cc3c(cc2CC1C)OCO3` (stereo not given) the Potency [4] was 9.35 µM (active) and the Potency [6] was “inactive”.
In the case of `O=c1[nH]c2ccccc2n1C1CCN(CCCC(c2ccc(F)cc2)c2ccc(F)cc2)CC1`, the Potency [1] was “inactive”, the Potency [4] was 16.8 µM (active) and the Potency [6] was “inactive”. For the same molecule, the Potency [8] was 27.3 µM (active).
With `COc1ccccc1N1CCNCC1` the Potency [1] was “inactive”, the Potency [2] was “inactive” and the Potency [3] was “inactive”. The Potency [9] was “inactive”, the Potency [5] was “inactive” and the Potency [6] was “inactive”. The Potency [7] was “inactive”.
For `CCOC(=O)C1(c2ccccc2)CCN(CCC(C#N)(c2ccccc2)c2ccccc2)CC1`, the Potency [4] was 4.73 µM (active), the Potency [5] was 18.8 µM (active) and the Potency [6] was “inactive”. For the same molecule, the Potency [8] was “inactive”.
